Measured values published in PubChem BioAssay AID624331 (National Center for Advancing Translational Sciences (NCATS), 2012).
Results filed as inconclusive are left out. Where a call stands in place of a potency, no number is given. Active and inactive are the calls of the source. Calls follow the shape of the dose curve; as a rule, active = well fitted activation curve with a large enough effect; inconclusive = small, poorly fitted or top-dose-only effect; inactive = no such curve, though single readings can be large or run the other way.

Assay: qHTS assay for re-activators of p53 using a Luc reporter: Hit Validation with no p53 Expressed
Conditions: p53-null cells, luciferase reporter counter-screen; series mostly up to 46.1 µM
In short: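 Without p53 expression, cells (1000/well, Opti-MEM + 10% FBS) were exposed 24 h at 37 deg C to compounds in a 1:5 series from 10 mM stock (top 46.1 µM in well). Luminescent signal read 10 min after Amplite addition; actives flag unspecific activation.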
Potency is read from the fitted curve at half-maximal effect.

| SMILES | Potency |
| --- | --- |
| Cc1ccccc1Nc1nc(N)nc(COC(=O)c2ccco2)n1 | inactive |
| Cc1ccc(S(=O)(=O)c2cn(CC(=O)Nc3ccccc3)c3ccc(F)cc3c2=O)cc1 | inactive |
| O=C(COC(=O)c1cccnc1Cl)Nc1ccc(N2CCCCC2)cc1 | inactive |
| Cc1ccc(/C=C2\SC(=S)N(CCCC(=O)Nc3nccs3)C2=O)cc1 | inactive |
| COc1cccc(C(=O)c2sc(NC(C)C)nc2N)c1 | inactive |
| Cc1ccc(NC(=O)c2ccc(OC(=O)COc3ccc(Cl)c(C)c3)cc2)cc1 | inactive |
| CN(NC1CC(=O)N(c2ccccc2)C1=O)c1ccccc1 (stereo not given) | inactive |
| Cc1cccc(C)c1NC(=O)CC(NCc1ccco1)C(=O)O (stereo not given) | inactive |
| COc1ccc(NC(=O)/C(=C\c2ccc3c(c2)OCO3)NC(C)=O)cc1 | inactive |
| COc1ccccc1C(=O)NNC(=O)c1cccc(F)c1 | inactive |
| Cc1ncsc1C(=O)Nc1nc2c(s1)CCCC2 | inactive |
| Cc1ccnc(NC(=O)c2sc3cc(Cl)ccc3c2Cl)c1 | inactive |
| CCn1c(=N)n(CCOc2ccc(OC)cc2)c2ccccc21 | inactive |
| O=C(N/N=C/c1ccccc1O)C1CC(=O)N(c2ccc(Cl)cc2)C1 (stereo not given) | inactive |
| CC(=O)Oc1ccc(Cl)cc1/C=C/c1ccc2ccccc2n1 | 23.1 µM (active) |
| COc1ccc2oc(C(=O)Nc3nnc(C)s3)c(C)c2c1 | inactive |
| Nc1c(C(=O)c2ccc(Cl)cc2)oc2ccccc12 | inactive |
| CCCCOC(=O)Nc1ccc(N2CCCCC2)cc1 | inactive |
| Fc1cc(NCc2ccccc2)nc(NCc2ccccc2)n1 | inactive |
| CCOC(=O)C1CCN(S(=O)(=O)Cc2ccccc2)C1=O (stereo not given) | inactive |
